Measurements reported in PubChem BioAssay (NCATS).
Results filed as inconclusive are left out. The source made the active and inactive calls. Calls come from the whole dose curve; as a rule, active = well fitted curve in the direction sought with a large enough effect; inconclusive = small, poorly fitted or top-dose-only effect, or another doubt; inactive = no such curve, though single readings can be large or run the other way.

The compounds below were run against Metallo-beta-lactamase type 2 (Klebsiella pneumoniae) (UniProt C7C422) (assay: qHTS to identify inhibitors of the New Delhi Metallo-beta-lactamase (NDM): assay validation screen against the NCATS LOPAC Collection (AID 1794843;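 note: nitrocefin turnover by NDM-1 measured as 485 nm absorbance at plateau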)). Conditions: NDM-1 enzyme, nitrocefin hydrolysis, absorbance 485 nm; series mostly up to 38.4 µM; activity change, negative = inhibition: at the top concentration.
Metallo-beta-lactamase type 2 (Klebsiella pneumoniae), sequence (C7C422 whole entry, looked up): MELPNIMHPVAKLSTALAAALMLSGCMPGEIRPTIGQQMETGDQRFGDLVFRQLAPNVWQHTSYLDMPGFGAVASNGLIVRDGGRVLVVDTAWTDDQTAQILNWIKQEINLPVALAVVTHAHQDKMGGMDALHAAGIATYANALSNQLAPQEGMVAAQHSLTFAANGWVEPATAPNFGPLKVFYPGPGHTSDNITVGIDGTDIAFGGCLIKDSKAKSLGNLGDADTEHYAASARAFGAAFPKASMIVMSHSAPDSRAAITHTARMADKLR
Excerpt: Assay Submitter (PI): James Inglese Ph.D., Patricia Dranchak Ph.D., Mahesh Aitha Ph.D.
Assay Development and Screening Technology Laboratory (ADST)
National Center for Advancing Translational Sciences (NCATS), Rockville, MD
National Institute of Health (NIH), Bethesda, Maryland
The metallo-beta-lactamases (MBL) are a main antibiotic resistance mechanism evolved by bacteria. There is an urgent clinical need for MBL inhibitors to mitigate this growing threat. To support a machine-based learning study, qHTS has been used to experimentally test inhibitors identified by prediction tools.
PROTOCOL TABLE (as described by Inglese et al., 2007)
SEQUENCE No. (e.g., 1, 2, 3, etc.); […] (e.g., enzyme, Incubation, Reagent, etc.); VALUE; DESCRIPTION
1; NDM-1; 4 uL of 3 nM enzyme in 50 mM HEPES (pH 7.0), 1 uM Zn2SO4, 0.01% Tween20; Use BioRaptr to dispense into Aurora black, clear bottom low base 1536-well plates
2; Compounds; 23 nL; Use Pin Tool (Wako) to transfer DMSO control and library compounds in DMSO
4; Reagent; 2 uL of 50 uM nitrocefin
6; Detector; Absorbance at 485 nm (bandwidth = 5 nm, 25 flashes/well) on Tecan Infinity
NOTES (numbers refer to sequence above)
1; Column 1 of each plate received assay buffer without enzyme and columns 2-48 received enzyme for a final assay concentration of 2 nM.
2; Control plate contained DMSO in columns 1, 2, 3, and 4.
3; Compound interaction with enzyme.
5; Substrate interaction with enzyme, plateau phase of kinetics.
6; Default reader settings were applied for absorbance read at 485 nm, bandwidth = 5 nm, 25 flashes/well.
Inglese J, Shamu CE, Guy RK. 2007. Reporting data from high-throughput screening of small-molecule libraries. Nat Chem Biol. doi:10.1038/nchembio0807-438
Yasgar A, Shinn P, Jadhav A, Auld D, Michael S, Zheng W, Austin CP, Inglese J, Simeonov A. 2008. Compound Management for Quantitative High-Throughput Screening. J Lab Autom 13:79 - 89. doi:10.1016/j.jala.2007.12.004
% is set by controls: 0 for no effect and ±100 for the full control effect.

Row | SMILES | activity change, negative = inhibition | outcome
1 | CCCCc1oc2ccccc2c1C(=O)c1cc(I)c(OCCN(CC)CC)c(I)c1 | 6.15% (inactive) | –
2 | Clc1ccc2c(c1)C(N1CCNCC1)=Nc1ccccc1O2 | -0.0895% (inactive) | –
3 | CC(C)NCC(O)COc1ccc(CCOCC2CC2)cc1 (stereo not given) | 2.89% (inactive) | –
4 | CN1CCC(=C2c3ccccc3CC(=O)c3sccc32)CC1 | -2.85% (inactive) | –
5 | CC(CCc1ccc(O)cc1)NCCc1ccc(O)c(O)c1 (stereo not given) | -8.67% (inactive) | –
6 | O=C(c1ccc(OCCN2CCCCC2)cc1)c1c(-c2ccc(O)cc2)sc2cc(O)ccc12 | -3.78% (inactive) | –
7 | CC(C)(Oc1ccc(C2CC2(Cl)Cl)cc1)C(=O)O (stereo not given) | 2.79% (inactive) | –
8 | NS(=O)(=O)c1cc2c(cc1Cl)NCNS2(=O)=O | -3.42% (inactive) | –
9 | OCCN(CCO)c1nc(N2CCCCC2)c2nc(N(CCO)CCO)nc(N3CCCCC3)c2n1 | -5.05% (inactive) | –
10 | CN(C)CCC=C1c2ccccc2C=Cc2ccccc21 | -2.22% (inactive) | –
11 | CN1C(C(=O)Nc2ccccn2)=C(O)c2ccccc2S1(=O)=O | -3.33% (inactive) | –
12 | O=C1c2c(O)ccc(O)c2C(=O)c2c(NCCNCCO)ccc(NCCNCCO)c21 | -2.81% (inactive) | –
13 | CCOC(=O)Nc1ccc(NCc2ccc(F)cc2)nc1N | -6.43% (inactive) | –
14 | CC[N+](CC)(CC)CCOc1cccc(OCC[N+](CC)(CC)CC)c1OCC[N+](CC)(CC)CC | -0.0819% (inactive) | –
15 | COC(=O)Nc1nc2ccc(C(=O)c3cccs3)cc2[nH]1 | -3.3% (inactive) | –
16 | CN(C)CCCN1c2ccccc2CCc2ccc(Cl)cc21 | -4.45% (inactive) | –
17 | Cc1ccc(C(=O)Nc2ccc(S(=O)(=O)O)c3cc(S(=O)(=O)O)cc(S(=O)(=O)O)c23)cc1NC(=O)c1cccc(NC(=O)Nc2cccc(C(=O)Nc3cc(C(=O)Nc4ccc(S(=O)(=O)O)c5cc(S(=O)(=O)O)cc(S(=O)(=O)O)c45)ccc3C)c2)c1 | 1.26% (inactive) | –
18 | O=C1Cc2cc(CCN3CCN(c4nsc5ccccc45)CC3)c(Cl)cc2N1 | -0.346% (inactive) | –
19 | O=C(Nc1ccc([N+](=O)[O-])cc1Cl)c1cc(Cl)ccc1O | 2.13% (inactive) | –
20 | C[C@H]1c2cccc(O)c2C(O)=C2C(=O)[C@]3(O)C(O)=C(C(N)=O)C(=O)[C@@H](N(C)C)[C@@H]3[C@@H](O)[C@@H]21 | -4.21% (inactive) | –

Row | SMILES | activity change, negative = inhibition | outcome
21 | CN(CCOc1ccc(NS(C)(=O)=O)cc1)CCc1ccc(NS(C)(=O)=O)cc1 | 3.71% (inactive) | –
22 | CC(=O)OCC(CCn1cnc2cnc(N)nc21)COC(C)=O | -2.17% (inactive) | –
23 | Cc1cc(C(C)(C)C)cc(C)c1CC1=NCCN1 | 0.0491% (inactive) | –
24 | CC(C(=O)O)c1cccc(C(=O)c2ccccc2)c1 (stereo not given) | -2.77% (inactive) | –
25 | CC(C)C(=O)Nc1ccc([N+](=O)[O-])c(C(F)(F)F)c1 | -2.06% (inactive) | –
26 | CN1CCN2c3ccccc3Cc3ccccc3C2C1 (stereo not given) | -10.8% (inactive) | –
27 | CCc1cccc2c3c([nH]c12)C(CC)(CC(=O)O)OCC3 (stereo not given) | -1.38% (inactive) | –
28 | Nc1nnc(-c2cccc(Cl)c2Cl)c(N)n1 | -0.792% (inactive) | –
29 | CNCCCC12CCC(c3ccccc31)c1ccccc12 | -0.756% (inactive) | –
30 | NC(=O)NO | 5.31% (inactive) | –
31 | Cc1ccc(-c2cc(C(F)(F)F)nn2-c2ccc(S(N)(=O)=O)cc2)cc1 | 4.88% (inactive) | –
32 | Clc1ccc(C(c2ccccc2Cl)C(Cl)Cl)cc1 (stereo not given) | 11.8% (inactive) | –
33 | Fc1ccc([C@@H]2CCNC[C@H]2COc2ccc3c(c2)OCO3)cc1 | 15.7% (inactive) | –
34 | N[C@@H](Cc1c[nH]c2ccc(O)cc12)C(=O)O | -3.05% (inactive) | –
35 | CCOC(=O)C(C)(C)Oc1ccc(Cl)cc1 | 2.56% (inactive) | –
36 | CC#C[C@]1(O)CC[C@H]2[C@@H]3CCC4=CC(=O)CCC4=C3[C@@H](c3ccc(N(C)C)cc3)C[C@@]21C | 5.76% (inactive) | –
37 | NC(=O)OCC(COC(N)=O)c1ccccc1 | 0.792% (inactive) | –
38 | CN1CCC(=C2c3ccccc3C=Cc3ccccc32)CC1 | 1.33% (inactive) | –
39 | CN1C2CCC1CC(OC(=O)C(CO)c1ccccc1)C2 (stereo not given) | – | inactive
40 | COc1cc2nc(N(C)CCCNC(=O)C3CCCO3)nc(N)c2cc1OC (stereo not given) | -5.09% (inactive) | –
